Compound activity as filed in PubChem BioAssay.
The entries come from a sample that favours hits as a whole.
IDE exosite FP – exo-site inhibitors of human insulin-degrading enzyme; purified IDE, FL-6b probe fluorescence polarization; stronger effect = lower value; z-score at 20 µM; actives 6.3% (n = 17,000);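 active = z-score of -3 or lower, meaning strong loss of probe binding signal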;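 note: His-tagged human IDE residues 42-1019 made in E. coli with 30 nM FL-6b probe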
Target sequence (P14735 42-1019 limits assumed): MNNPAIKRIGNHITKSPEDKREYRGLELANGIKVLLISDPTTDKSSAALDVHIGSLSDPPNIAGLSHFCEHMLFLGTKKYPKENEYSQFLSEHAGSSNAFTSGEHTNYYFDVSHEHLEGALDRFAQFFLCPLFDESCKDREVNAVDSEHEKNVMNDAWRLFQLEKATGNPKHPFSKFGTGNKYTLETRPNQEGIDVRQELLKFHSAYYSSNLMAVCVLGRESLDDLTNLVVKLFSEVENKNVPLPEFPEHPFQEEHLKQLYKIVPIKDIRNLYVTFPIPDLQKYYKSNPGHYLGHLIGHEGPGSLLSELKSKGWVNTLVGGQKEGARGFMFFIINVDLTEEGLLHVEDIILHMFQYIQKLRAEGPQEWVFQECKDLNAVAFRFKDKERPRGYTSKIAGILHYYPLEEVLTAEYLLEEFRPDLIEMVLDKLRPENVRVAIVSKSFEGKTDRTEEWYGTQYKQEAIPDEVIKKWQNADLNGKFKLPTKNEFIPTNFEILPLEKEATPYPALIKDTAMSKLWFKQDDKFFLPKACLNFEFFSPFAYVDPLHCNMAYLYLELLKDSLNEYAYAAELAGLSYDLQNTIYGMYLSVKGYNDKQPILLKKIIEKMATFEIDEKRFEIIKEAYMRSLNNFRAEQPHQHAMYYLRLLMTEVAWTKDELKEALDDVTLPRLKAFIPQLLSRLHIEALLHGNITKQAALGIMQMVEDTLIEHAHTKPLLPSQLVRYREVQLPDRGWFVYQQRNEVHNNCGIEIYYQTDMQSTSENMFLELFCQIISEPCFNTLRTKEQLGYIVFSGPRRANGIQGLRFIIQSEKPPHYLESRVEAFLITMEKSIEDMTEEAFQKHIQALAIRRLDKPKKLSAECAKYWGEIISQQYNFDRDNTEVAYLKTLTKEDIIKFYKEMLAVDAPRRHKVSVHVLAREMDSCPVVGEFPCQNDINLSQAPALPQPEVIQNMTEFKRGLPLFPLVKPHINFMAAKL
* marks the source's active call; other numbers are inactive results.

SMILES	IDE exosite FP
CN(C)CC#Cc1ccc([C@@H]2[C@@H](CO)N3C(=O)CN(C(=O)CN(C)C)C[C@H]23)cc1	-0.1
CCCC(=O)N1CCC2(CC1)CN(C(=O)C1CCC1)[C@@H](CO)c1[nH]c3cc(OC)ccc3c12	-1.4
COc1ccc(S(=O)(=O)N2CCCCN3[C@@H](CO)[C@H](c4ccc(C5=CCCC5)cc4)[C@@H]3C2)cc1	2.1
CCCNC(=O)N1CC(=O)N2[C@H](CO)[C@H](c3ccc(-c4ccccc4)cc3)[C@@H]2C1	-2.2
Cc1noc(C)c1NC(=O)N[C@H]1C=C[C@H](CC(=O)Nc2ccc(-c3ccccc3)cc2)O[C@H]1CO	-0.58
CO[C@H]1CN(C)C(=O)c2cc(NC(=O)c3ccccc3F)ccc2OC[C@@H](C)N(CC2CCOCC2)C[C@H]1C	0.11
O=C(C1CC1)N1CC[C@@H]2[C@H]1c1cc(Br)ccc1N[C@@H]2CO	0.17
N#C[C@H]1[C@H](c2ccc(-c3ccccc3F)cc2)[C@H](CO)N1C(=O)c1ccccn1	-3.1*
Cc1cccc(-c2ccc([C@H]3[C@@H](CO)N4CCCCN(S(=O)(=O)c5cn(C)cn5)C[C@H]34)cc2)c1	-11*
CN1C(=O)c2cc(NC(=O)Cc3cccs3)ccc2OC[C@H]2O[C@H](CC(=O)NCCCN3CCOCC3)CC[C@@H]21	-0.35
Cc1cccc(S(=O)(=O)N2C[C@H]3[C@@H](c4ccccc42)[C@@H](CO)N3C(=O)c2ccccc2)c1	0.35
Cc1ccc(NC(=O)Nc2ccc3c(c2)C(=O)N(C)[C@@H]2CC[C@H](CC(=O)NCC(F)(F)F)O[C@@H]2CO3)cc1	-1.1
N#Cc1cccc(-c2ccc3c(c2)[C@@H]2[C@@H](CCN2C(=O)c2ccccc2F)[C@@H](CO)N3)c1	0.04
COc1cccc(-c2ccc([C@@H]3[C@@H](C#N)N(C(=O)c4ccccn4)[C@@H]3CO)cc2)c1	-5*
N#Cc1cccc(-c2ccc(C3[C@@H]4CN(C(=O)c5ccccn5)C[C@H]3N4)cc2)c1 (stereo partly drawn)	0.89
COc1ccc(S(=O)(=O)Nc2ccc3c(c2)C(=O)N([C@@H](C)CO)C[C@@H](C)[C@@H](CN(C)Cc2ccc(C(F)(F)F)cc2)OCCCC[C@@H](C)O3)cc1	3.3
COc1ccccc1C#Cc1ccc([C@@H]2[C@H]3CN(CCC(F)(F)F)CCCCN3[C@H]2CO)cc1	-7.8*
CO[C@H]1CN(C)C(=O)c2ccc(NC(=O)Nc3c(C)noc3C)cc2OC[C@H](C)N(CCC(F)(F)F)C[C@@H]1C	-0.37
CN1C(=O)c2cc(NC(=O)c3cscn3)ccc2OC[C@@H]2O[C@@H](CC(=O)N3CCOCC3)CC[C@H]21	1.1
N#C[C@@H]1[C@@H](c2ccc(C#Cc3ccccc3F)cc2)[C@@H](CO)N1C(=O)C1CC1	-1.6
CC(=O)NC[C@H]1[C@@H](c2ccc(C#CC(C)C)cc2)[C@@H](CO)N1C(=O)C1CC1	3.1
Cc1noc(C)c1NC(=O)N1C[C@H](O)COC[C@@H]2O[C@@H](CC(=O)N[C@H]3CCN(Cc4ccccc4)C3)CC[C@H]21	-0.061
COc1ccccc1-c1ccc([C@@H]2[C@@H](C#N)N(C(=O)CN(C)C)[C@H]2CO)cc1	-12*
COc1ccccc1-c1ccc([C@H]2[C@@H](CO)N3CCCCN(C(=O)c4ccncc4)C[C@H]23)cc1	-17*
Cc1noc(C)c1NC(=O)N(C)C[C@@H]1OCc2ccccc2-c2c(n(C)c3ccccc23)C(=O)N([C@@H](C)CO)C[C@H]1C	0.61
SMILES	IDE exosite FP
N#C[C@H]1[C@H](c2ccc(-c3ccccc3F)cc2)[C@@H](CO)N1C(=O)c1ccccn1	0.88
O=C(c1ccncc1)N1CC(=O)N2[C@@H](CO)[C@H](c3ccc(/C=C/c4ccccc4)cc3)[C@@H]2C1	-16*
O=C(NC1CCCC1)N1CC(=O)N2[C@H](CO)[C@@H](c3ccc(/C=C/c4ccccc4)cc3)[C@@H]2C1	0.29
COCC(=O)N1[C@H](C#N)[C@@H](c2ccccc2-c2ccccc2F)[C@H]1CO	-0.079
COCC(=O)N1CC(=O)N2[C@H](C1)[C@H](c1ccc(-c3ccccc3)cc1)[C@@H]2CO	3.7
O=C(NCC[C@@H]1CC[C@@H](NC(=O)c2ccncc2)[C@H](CO)O1)Nc1ccc(Cl)cc1	1.2
O=C(C1CCOCC1)N1CC(=O)N2[C@H](C1)[C@H](c1ccc(C#CC3CCCCC3)cc1)[C@@H]2CO	0.91
N#C[C@H]1[C@@H](c2ccc(C#Cc3ccc(F)cc3)cc2)[C@H](CO)N1C(=O)C1CCCC1	5.4
CN1CCCCN2[C@H](CO)[C@H](c3ccc(-c4ccccc4)cc3)[C@H]2C1	4.3
CCCC#Cc1ccc([C@H]2[C@H]3CN(C(=O)CN4CCOCC4)CC(=O)N3[C@H]2CO)cc1	4.6
CCC(=O)N1CC(=O)N2[C@H](CO)[C@H](c3ccc(C#Cc4cccc(F)c4)cc3)[C@H]2C1	-4*
CC(=O)N1CC(=O)N2[C@@H](CO)[C@@H](c3ccc(C#Cc4cccnc4)cc3)[C@@H]2C1	-3.9*
CC(C)NC(=O)N1CC(=O)N2[C@H](CO)[C@@H](c3ccc(/C=C/c4ccccc4)cc3)[C@H]2C1	-6.9*
COCC(=O)Nc1ccc2c(c1)C(=O)N(C)[C@@H]1CC[C@H](CC(=O)NCCCN(C)C)O[C@H]1CO2	-3.3*
CN(C)C(=O)c1cccc(-c2ccc([C@H]3[C@H]4CN(C(=O)C5CCCCC5)CC(=O)N4[C@H]3CO)cc2)c1	2.2
OC[C@H]1[C@@H](c2ccc(C#Cc3ccccc3F)cc2)[C@H]2CN(Cc3cncnc3)CCCCN21	-2.1
COc1ccc(C#Cc2ccc([C@H]3[C@@H](CO)N4C(=O)CN(C(=O)c5ccc(F)cc5)C[C@H]34)cc2)cc1	0.48
CCCC(=O)Nc1ccc2c(c1)OC[C@H](C)NC[C@H](C)[C@@H](OC)CN(C)C2=O	-0.044
CN(C[C@H]1[C@H](c2ccccc2)[C@@H](CO)N1CC1CC1)C(=O)c1ccc(F)cc1	-0.13
O=C(NC1CCCC1)N1CC(=O)N2[C@H](CO)[C@H](c3ccc(/C=C/c4ccccc4)cc3)[C@@H]2C1	-0.53
N#C[C@@H]1[C@@H](c2ccccc2)[C@H](CO)N1C(=O)Cc1ccccn1	-0.48
CS(=O)(=O)N1CC(=O)N2[C@H](C1)[C@@H](c1ccc(C#Cc3cccc(F)c3)cc1)[C@@H]2CO	0.91
C/C=C/c1ccc([C@H]2[C@@H](CNCC)N(c3nc(C)c(C)s3)[C@H]2CO)cc1	-0.61
CCC(=O)N1CC(=O)N2[C@H](C1)[C@H](c1ccc(C3=CCCCC3)cc1)[C@@H]2CO	0.35
CCC(=O)N1CC(=O)N2[C@H](CO)[C@@H](c3ccc(-c4ccc(C#N)cc4)cc3)[C@@H]2C1	-0.89
SMILES	IDE exosite FP
CC(C)CC#Cc1ccc([C@H]2[C@H]3CN(C(=O)NC(C)C)CC(=O)N3[C@H]2CO)cc1	-1.1
COCC(=O)N1CC(=O)N2[C@H](CO)[C@H](c3ccc(C#Cc4cccnc4)cc3)[C@H]2C1	2
C[C@H]1CCc2cnnn2COCCNC1=O	1.4
CCC(=O)N1[C@@H](CO)[C@H](c2ccccc2)[C@@H]1CNC(=O)CN1CCOCC1	2.9
O=C(C1CCOCC1)N1C[C@@H]2N[C@H](C1)C2c1ccc(-c2ccncc2)cc1 (stereo partly drawn)	2.1
Cc1ccccc1-c1ccc([C@H]2[C@H](CO)N3C(=O)CN(C(=O)NC4CCCC4)C[C@@H]23)cc1	-21*
O=C(CN1CCOCC1)N1CCCCN2[C@H](CO)[C@@H](c3ccc(Br)cc3)[C@H]2C1	-0.73
O=C(c1ccc(F)cc1)N1CC(=O)N2[C@@H](CO)[C@H](c3ccc(/C=C/c4ccccc4)cc3)[C@@H]2C1	-5.3*
N#C[C@H]1N[C@@H](CO)[C@@H]1c1ccc(-c2ccccc2F)cc1	1.4
